Screening data (PubChem)
HP1b binding inh: inhibitors of HP1-beta chromodomain binding to methylated histone tails | P83916 | actives 0.56% (n = 390,000) | Potency, µM (series often up to 114 µM), for inactives: at the top dose activity change, negative = inhibition, usual class: inhibitors | AlphaScreen HP1-beta / biotin-H3K9me3 peptide binding | AID 540317; also: nearly all actives have a fitted effect of over 70% in size
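HP1-beta protein (50 nM final) preincubated 30 min at room temperature with biotinylated H3(1-18)K9me3 peptide (50 nM) in PBS pH 7.4, 0.01% Tween-20, then compound added for 30 min. AlphaScreen streptavidin donor/nickel chelate acceptor beads (10 ug/mL final), 30 min dark, luminescence read.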
L3MBTL1 inh: blocks human L3MBTL1; Q9Y468; AlphaScreen L3MBTL1–H3K9me1 peptide binding; Potency, µM (titrated, usually from 57.1 µM), inactives show top-dose activity, negative = inhibition, most hits filed as inhibitors; actives 0.66% (n = 230,000); also: % is scaled to controls: 0 for no effect and ±100 for the full control effect; nearly all actives have a fitted effect of over 60% in size
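First, the protein-peptide complex forms for 30 min at room temperature (L3MBTL1 50 nM, biotinylated H3K9me1 peptide 75 nM). Next, compounds are pin-transferred and incubated 30 min. Finally, AlphaScreen beads are added and read after 30 min.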
G9a inh: inhibitors of human histone lysine methyltransferase G9a; G9a H3K9 monomethylation, AlphaScreen, 2 h; Potency, µM (highest dose often 102 µM), without a hit: at the highest dose activity, negative = inhibition, hits mostly inhibitors; actives 8.8% (n = 350,000); also: % is scaled to controls: 0 for no effect and ±100 for the full control effect; nearly all actives have a fitted effect of over 75% in size
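Signal arises when biotinylated H3K9 peptide, once monomethylated, bridges streptavidin donor and antibody-captured acceptor beads. Enzyme at 20 nM was preincubated 15 min with test compounds; peptide 500 nM and SAM 20 uM then reacted for 2 h.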
BAZ2B block: inhibitors of human BAZ2B bromodomain | AlphaScreen BAZ2B-H3K14Ac peptide displacement | actives 4.4% (n = 360,000) | Potency, µM (top dose mostly 114 µM), for the others: top-dose activity change, negative = inhibition, most hits filed as inhibitors | Q9UIF8 | AID 504333; also: % is scaled to controls: 0 for no effect and ±100 for the full control effect; nearly all actives have a fitted effect of over 60% in size
Target sequence (Q9UIF8 whole entry, looked up): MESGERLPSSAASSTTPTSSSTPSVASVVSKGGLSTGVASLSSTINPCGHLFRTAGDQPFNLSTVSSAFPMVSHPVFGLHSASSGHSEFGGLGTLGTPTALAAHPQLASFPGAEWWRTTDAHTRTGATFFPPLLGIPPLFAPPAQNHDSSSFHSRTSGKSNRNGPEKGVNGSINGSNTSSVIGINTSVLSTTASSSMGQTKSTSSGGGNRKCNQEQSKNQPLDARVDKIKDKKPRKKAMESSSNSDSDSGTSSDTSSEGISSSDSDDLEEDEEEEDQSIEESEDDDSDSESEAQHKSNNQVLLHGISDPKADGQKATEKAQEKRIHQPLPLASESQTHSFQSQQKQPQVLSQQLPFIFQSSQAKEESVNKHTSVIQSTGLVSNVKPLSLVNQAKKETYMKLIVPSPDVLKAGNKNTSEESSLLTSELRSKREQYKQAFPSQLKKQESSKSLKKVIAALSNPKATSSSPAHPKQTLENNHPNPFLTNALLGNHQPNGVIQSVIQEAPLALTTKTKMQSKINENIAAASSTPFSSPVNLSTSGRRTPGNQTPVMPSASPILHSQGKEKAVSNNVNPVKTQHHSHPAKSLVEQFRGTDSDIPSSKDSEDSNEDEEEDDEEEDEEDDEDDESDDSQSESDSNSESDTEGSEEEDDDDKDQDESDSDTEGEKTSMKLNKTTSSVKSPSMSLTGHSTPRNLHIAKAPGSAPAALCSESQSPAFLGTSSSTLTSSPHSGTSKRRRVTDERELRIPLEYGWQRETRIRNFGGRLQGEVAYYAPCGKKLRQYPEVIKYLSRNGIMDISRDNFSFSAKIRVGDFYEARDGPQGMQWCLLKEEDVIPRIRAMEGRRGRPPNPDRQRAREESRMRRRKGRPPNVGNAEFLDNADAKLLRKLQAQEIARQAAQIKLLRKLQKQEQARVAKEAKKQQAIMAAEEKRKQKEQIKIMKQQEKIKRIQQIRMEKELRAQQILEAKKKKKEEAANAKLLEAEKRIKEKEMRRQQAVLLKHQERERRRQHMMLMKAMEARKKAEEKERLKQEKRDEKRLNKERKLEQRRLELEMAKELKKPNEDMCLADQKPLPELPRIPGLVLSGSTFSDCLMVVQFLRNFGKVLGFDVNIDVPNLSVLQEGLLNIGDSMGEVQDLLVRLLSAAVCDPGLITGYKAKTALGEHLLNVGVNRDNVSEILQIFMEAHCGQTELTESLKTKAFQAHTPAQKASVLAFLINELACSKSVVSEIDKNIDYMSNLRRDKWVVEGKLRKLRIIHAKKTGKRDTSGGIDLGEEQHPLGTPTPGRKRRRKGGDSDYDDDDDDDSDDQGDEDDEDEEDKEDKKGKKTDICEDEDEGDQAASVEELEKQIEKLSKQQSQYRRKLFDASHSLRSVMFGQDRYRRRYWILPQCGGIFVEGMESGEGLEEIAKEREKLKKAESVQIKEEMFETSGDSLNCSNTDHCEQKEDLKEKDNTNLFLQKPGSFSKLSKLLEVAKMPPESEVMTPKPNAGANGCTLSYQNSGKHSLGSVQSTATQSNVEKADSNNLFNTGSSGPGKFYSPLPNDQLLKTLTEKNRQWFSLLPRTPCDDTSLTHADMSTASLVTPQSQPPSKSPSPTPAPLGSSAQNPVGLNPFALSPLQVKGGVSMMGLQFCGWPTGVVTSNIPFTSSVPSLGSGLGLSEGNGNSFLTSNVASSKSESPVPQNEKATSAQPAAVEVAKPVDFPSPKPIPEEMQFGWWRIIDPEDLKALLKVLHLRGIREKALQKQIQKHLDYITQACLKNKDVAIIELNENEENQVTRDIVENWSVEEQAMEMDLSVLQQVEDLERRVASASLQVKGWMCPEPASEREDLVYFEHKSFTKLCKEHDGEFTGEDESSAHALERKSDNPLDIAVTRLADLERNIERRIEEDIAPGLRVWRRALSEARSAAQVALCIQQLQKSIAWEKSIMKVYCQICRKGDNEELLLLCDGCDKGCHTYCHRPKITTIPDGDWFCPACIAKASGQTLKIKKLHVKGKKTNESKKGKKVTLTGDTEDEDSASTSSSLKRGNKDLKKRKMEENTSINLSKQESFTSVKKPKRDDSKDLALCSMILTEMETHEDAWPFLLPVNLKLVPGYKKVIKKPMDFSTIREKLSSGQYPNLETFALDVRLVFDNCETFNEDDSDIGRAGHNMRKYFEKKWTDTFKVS
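BAZ2B 50 nM plus b-H3(5-23)K14Ac 50 nM, PBS pH 7.4/0.01% Tween-20, 30 min RT; compound added (max 110 uM), 30 min RT; streptavidin donor/Ni-chelate acceptor beads 10 ug/mL final, 20 min dark; AlphaScreen read.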
JMJD2A Tudor: JMJD2A Tudor domain (human) inhibition | Potency, µM (doses to about 114 µM), for the others: at the top dose activity change, negative = inhibition, most hits filed as inhibitors | AlphaScreen JMJD2A-Tudor / H3K4me3 peptide binding | actives 4.4% (n = 390,000) | AID 504339; also: % is scaled to controls: 0 for no effect and ±100 for the full control effect; nearly all actives have a fitted effect of over 50% in size
* = called active by the depositor; u = inconclusive; x = no result shown; [ ] = dose if it differs, or a comment. Most compounds without a hit are left out; they make up all but 11% or so of the library. Calls follow the shape of the dose curve; as a rule, active = well fitted inhibition curve with a large enough effect; inconclusive = small, poorly fitted or top-dose-only effect; inactive = no such curve, though single readings can be large or run the other way. Potency is read from the fitted curve at half-maximal effect.

SMILES | HP1b binding inh | L3MBTL1 inh | G9a inh | BAZ2B block | JMJD2A Tudor
CCC(=O)Nc1ccc(C(=O)CSc2nnc(-c3ccc(O)cc3)n2CC2CCCO2)cc1 (centres undefined) | 1% | x | 45µM* | u | u
COc1ccc(OC)c(CNC(=O)c2nn(-c3ccc(OC)c(Cl)c3)c(=O)c3c2c2ccccc2n3C)c1 | 67% | x | 20%[59 µM] | x | -19%
O=C(O)CSc1nc(-c2ccccc2)c(-c2ccccc2)[nH]1 | -5%[57 µM] | -6% | 50µM* | -37% | u
CC(=O)N1CCN(c2ccc(C(N)=O)cc2[N+](=O)[O-])CC1 | 42% | x | -2% | -8% | -3%
Cc1csc(SCc2nnc(-c3ccccc3Br)o2)n1 | 36% | 5% | -37% | 5% | -8%
O=C(N/N=C\c1cccc(Cl)c1)c1ccc(Cn2cccn2)o1 | 23% | 4% | 4%[59 µM] | -6% | -3%
CCCOc1ccc(/C(O)=C2/C(=O)C(=O)N(CCCn3ccnc3)C2c2ccco2)cc1 (centres undefined) | 39% | -1% | x | -7% | u
C#CCCc1cscc1/C=[N+](\[O-])c1ccc(C(=O)OCC)cc1 | u | -4% | 7%[0.501 µM] | -33% | 50µM*
CCOc1ccc(/C(O)=C2\C(=O)C(=O)N(CCOCCO)C2c2ccccc2OC)cc1 (centres undefined) | -11% | -6% | 17%[59 µM] | -3% | 18µM*
CCN(CC(=O)Nc1ccc(OC)cc1)C(=O)c1cc(-c2cccs2)nn1-c1ccccc1 | 16% | -10% | u | -31% | -14%
COc1cc(CN2CCN(S(=O)(=O)c3ccccc3)CC2)cc(OC)c1O | 32% | x | 10µM* | -1% | 8%
O=C(CNCc1ccccc1Cl)Nc1cc(S(=O)(=O)N2CCOCC2)ccc1Cl | u | 0% | x | x | 7.9µM*
CN1CCN(CC(=O)N2c3ccc(S(=O)(=O)NCCNC(=O)OC(C)(C)C)cc3C(=O)Nc3cccnc32)CC1 | u | x | x | x | 14µM*
OC(c1ccc(Cl)cc1)c1nccc2ccccc12 (centres undefined) | 21% | 2% | 40µM* | -38% | -27%
CCOc1ccc(OCC)c(NC(=O)c2cnc3c(-c4ccccc4)c(C)nn3c2C)c1 | 19% | x | 6%[59 µM] | -15% | -9%
O=C(NCC(c1cccs1)S(=O)(=O)c1cccs1)c1ccc(C(F)(F)F)cc1 (centres undefined) | 15% | x | 4%[59 µM] | -1% | -8%
COc1ccc(N2CCN(CC(=O)c3ccc(O)cc3O)CC2)cc1 | -19%[57 µM] | x | 71µM* | u | u
O=C(Nc1cccc(S(=O)(=O)NC2=NCCCCC2)c1)C1COc2ccccc2O1 (centres undefined) | -16% | 0% | 50µM* | 56µM* | u
CCCN1CNc2c(c(=O)[nH]c(=S)n2CCc2cc(OC)ccc2OC)C1 | 29% | x | x | x | -10%
COc1ccccc1CNc1ncnc2ccc(-c3ccccc3C#N)cc12 | x | x | -41%[0.501 µM] | x | x
CCCc1oc(C(=O)O)cc1CN | 39% | x | u | u | -19%
Cc1cc(C)c2sc(NNC(=O)c3ccc(S(=O)(=O)N4CCc5ccccc5C4)cc3)nc2c1 | 5% | u | u | 5.6µM* | 3.5µM*
Cc1oc(=O)c(NC(=O)c2ccccc2)cc1C(N)=O | 42% | 7% | -6% | -1% | -6%[11.4 µM]
Oc1c(C(c2ccc(Cl)cc2)N2CCC3(CC2)OCCO3)sc2nc(-c3ccco3)nn12 (centres undefined) | 35% | x | -48%[59 µM] | -24% | -3%
COc1ccc(C(=O)Nc2ccc(Cl)c(S(=O)(=O)Nc3ccccc3OC)c2)cc1 | 13% | 2% | -6%[59 µM] | -7% | -23%
SMILES | HP1b binding inh | L3MBTL1 inh | G9a inh | BAZ2B block | JMJD2A Tudor
O=C(CN1CCN(c2ccc([N+](=O)[O-])cc2)CC1)c1ccccc1 | -4% | x | 7.1µM* | -26% | u
Cc1cc(=O)[nH]c(/N=C(\N)Nc2ccc(Oc3ccccc3)cc2)n1 | 25% | x | 20%[12.7 µM] | -9% | 4%
COc1ccccc1NC(=O)CSc1cn(CC(=O)N2CCCC2)c2ccccc12 | 38% | x | -30%[59 µM] | u | -27%
CCOC(=O)c1ccc(Nc2nc(C(=O)OCC)nc3ccccc23)cc1 | 61% | -9% | -5%[59 µM] | -2% | -12%
O=C(COC(=O)c1ccc(O)cc1)Nc1ccc(N2CCCCC2)cc1 | -19% | x | 45µM* | u | u
O=C(CCCN1C(=O)CCC1=O)Nc1ccccc1F | 5% | x | 56µM* | u | -18%
COc1ccccc1NC(=O)c1sc2nc3c(cc2c1N)CCCCCC3 | 33% | x | -5%[59 µM] | 1% | 3%
CCCc1cc(=O)[nH]c(SCC(=O)Nc2cc(S(=O)(=O)N(CC)c3ccccc3)ccc2Cl)n1 | -1% | -2% | x | x | -24%
CCn1c2ccccc2c2nnc(N3CCN(c4cccc(C)c4C)CC3)nc21 | 40% | x | -14%[59 µM] | -13% | -12%
COc1ccc(N2CCN(C(CNS(=O)(=O)c3ccc4c(c3)OCCO4)c3ccco3)CC2)cc1 (centres undefined) | u | -17% | 7.9µM* | u | u
O=C(CNCc1ccccn1)N1CCc2ccccc2C1 | 9% | x | -107%[59 µM] | 4µM* | u
CC(C)CC(C(=O)O)N1C(=O)C2C3c4ccccc4C(c4ccccc43)[C@@H]2C1=O (some centres undefined) | 29% | x | 6% | -15% | -13%
Cc1cc(C)n(-c2nc(SCCN(C)C)c3c4c(sc3n2)CCCC4)n1 | 2% | -7% | x | u | 56µM*
NC(=S)n1[nH]c(-c2ccc([N+](=O)[O-])cc2)c(N=Nc2ccc(Cl)cc2)c1=O | 8% | u | 45µM* | 5.6µM* | 63µM*
COc1ccc(NC(=O)C2C3C=CC(O3)C2C(=O)O)cc1 (centres undefined) | 25% | 2% | 40µM* | -1% | -18%
COc1cccc2cc(C(=O)NCCN3CCOCC3)oc12 | 30% | x | 45µM* | -24% | -5%
Cc1nc(NC(=O)CCc2ccccc2)sc1C | u | -4% | 10µM* | u | -28%
Cn1cccc1CC(=O)N/N=C/c1ccc([N+](=O)[O-])cc1 | u | -16% | 50µM* | u | u
Cc1ccccc1OCC(=O)NC1=NCCS1 | 39% | x | 28µM* | -29% | -8%
O=C(Oc1ccccc1)n1c(=S)oc2ccccc21 | -12% | 5% | 3.5µM* | -4% | 20µM*
O=C1c2cccnc2C(Nc2ccc(F)c(Cl)c2)N1Cc1cccs1 (centres undefined) | 17% | x | 50µM* | u | -10%
Cc1sc2ncn(CC(=O)Nc3cccc(C(F)(F)F)c3)c(=O)c2c1S(=O)(=O)N1CCN(C)CC1 | 31% | x | -17%[59 µM] | 4% | -3%
CCCCCCN1C=CC=C/C1=C\C=C(C#N)C#N | -31% | u | -48%[12.7 µM] | 35µM* | u
